The full list was thinned out, with hits kept by preference.
mHTT-CaM PPI inh = mHTT-calmodulin interaction abrogation | AID 1671202 | AlphaScreen His-mHTT/GST-CaM binding, luminescence | inhibition, % at 15 µM | hit rate 3.6% among 190,000
Target sequence (P42858 whole entry, looked up, change not shown): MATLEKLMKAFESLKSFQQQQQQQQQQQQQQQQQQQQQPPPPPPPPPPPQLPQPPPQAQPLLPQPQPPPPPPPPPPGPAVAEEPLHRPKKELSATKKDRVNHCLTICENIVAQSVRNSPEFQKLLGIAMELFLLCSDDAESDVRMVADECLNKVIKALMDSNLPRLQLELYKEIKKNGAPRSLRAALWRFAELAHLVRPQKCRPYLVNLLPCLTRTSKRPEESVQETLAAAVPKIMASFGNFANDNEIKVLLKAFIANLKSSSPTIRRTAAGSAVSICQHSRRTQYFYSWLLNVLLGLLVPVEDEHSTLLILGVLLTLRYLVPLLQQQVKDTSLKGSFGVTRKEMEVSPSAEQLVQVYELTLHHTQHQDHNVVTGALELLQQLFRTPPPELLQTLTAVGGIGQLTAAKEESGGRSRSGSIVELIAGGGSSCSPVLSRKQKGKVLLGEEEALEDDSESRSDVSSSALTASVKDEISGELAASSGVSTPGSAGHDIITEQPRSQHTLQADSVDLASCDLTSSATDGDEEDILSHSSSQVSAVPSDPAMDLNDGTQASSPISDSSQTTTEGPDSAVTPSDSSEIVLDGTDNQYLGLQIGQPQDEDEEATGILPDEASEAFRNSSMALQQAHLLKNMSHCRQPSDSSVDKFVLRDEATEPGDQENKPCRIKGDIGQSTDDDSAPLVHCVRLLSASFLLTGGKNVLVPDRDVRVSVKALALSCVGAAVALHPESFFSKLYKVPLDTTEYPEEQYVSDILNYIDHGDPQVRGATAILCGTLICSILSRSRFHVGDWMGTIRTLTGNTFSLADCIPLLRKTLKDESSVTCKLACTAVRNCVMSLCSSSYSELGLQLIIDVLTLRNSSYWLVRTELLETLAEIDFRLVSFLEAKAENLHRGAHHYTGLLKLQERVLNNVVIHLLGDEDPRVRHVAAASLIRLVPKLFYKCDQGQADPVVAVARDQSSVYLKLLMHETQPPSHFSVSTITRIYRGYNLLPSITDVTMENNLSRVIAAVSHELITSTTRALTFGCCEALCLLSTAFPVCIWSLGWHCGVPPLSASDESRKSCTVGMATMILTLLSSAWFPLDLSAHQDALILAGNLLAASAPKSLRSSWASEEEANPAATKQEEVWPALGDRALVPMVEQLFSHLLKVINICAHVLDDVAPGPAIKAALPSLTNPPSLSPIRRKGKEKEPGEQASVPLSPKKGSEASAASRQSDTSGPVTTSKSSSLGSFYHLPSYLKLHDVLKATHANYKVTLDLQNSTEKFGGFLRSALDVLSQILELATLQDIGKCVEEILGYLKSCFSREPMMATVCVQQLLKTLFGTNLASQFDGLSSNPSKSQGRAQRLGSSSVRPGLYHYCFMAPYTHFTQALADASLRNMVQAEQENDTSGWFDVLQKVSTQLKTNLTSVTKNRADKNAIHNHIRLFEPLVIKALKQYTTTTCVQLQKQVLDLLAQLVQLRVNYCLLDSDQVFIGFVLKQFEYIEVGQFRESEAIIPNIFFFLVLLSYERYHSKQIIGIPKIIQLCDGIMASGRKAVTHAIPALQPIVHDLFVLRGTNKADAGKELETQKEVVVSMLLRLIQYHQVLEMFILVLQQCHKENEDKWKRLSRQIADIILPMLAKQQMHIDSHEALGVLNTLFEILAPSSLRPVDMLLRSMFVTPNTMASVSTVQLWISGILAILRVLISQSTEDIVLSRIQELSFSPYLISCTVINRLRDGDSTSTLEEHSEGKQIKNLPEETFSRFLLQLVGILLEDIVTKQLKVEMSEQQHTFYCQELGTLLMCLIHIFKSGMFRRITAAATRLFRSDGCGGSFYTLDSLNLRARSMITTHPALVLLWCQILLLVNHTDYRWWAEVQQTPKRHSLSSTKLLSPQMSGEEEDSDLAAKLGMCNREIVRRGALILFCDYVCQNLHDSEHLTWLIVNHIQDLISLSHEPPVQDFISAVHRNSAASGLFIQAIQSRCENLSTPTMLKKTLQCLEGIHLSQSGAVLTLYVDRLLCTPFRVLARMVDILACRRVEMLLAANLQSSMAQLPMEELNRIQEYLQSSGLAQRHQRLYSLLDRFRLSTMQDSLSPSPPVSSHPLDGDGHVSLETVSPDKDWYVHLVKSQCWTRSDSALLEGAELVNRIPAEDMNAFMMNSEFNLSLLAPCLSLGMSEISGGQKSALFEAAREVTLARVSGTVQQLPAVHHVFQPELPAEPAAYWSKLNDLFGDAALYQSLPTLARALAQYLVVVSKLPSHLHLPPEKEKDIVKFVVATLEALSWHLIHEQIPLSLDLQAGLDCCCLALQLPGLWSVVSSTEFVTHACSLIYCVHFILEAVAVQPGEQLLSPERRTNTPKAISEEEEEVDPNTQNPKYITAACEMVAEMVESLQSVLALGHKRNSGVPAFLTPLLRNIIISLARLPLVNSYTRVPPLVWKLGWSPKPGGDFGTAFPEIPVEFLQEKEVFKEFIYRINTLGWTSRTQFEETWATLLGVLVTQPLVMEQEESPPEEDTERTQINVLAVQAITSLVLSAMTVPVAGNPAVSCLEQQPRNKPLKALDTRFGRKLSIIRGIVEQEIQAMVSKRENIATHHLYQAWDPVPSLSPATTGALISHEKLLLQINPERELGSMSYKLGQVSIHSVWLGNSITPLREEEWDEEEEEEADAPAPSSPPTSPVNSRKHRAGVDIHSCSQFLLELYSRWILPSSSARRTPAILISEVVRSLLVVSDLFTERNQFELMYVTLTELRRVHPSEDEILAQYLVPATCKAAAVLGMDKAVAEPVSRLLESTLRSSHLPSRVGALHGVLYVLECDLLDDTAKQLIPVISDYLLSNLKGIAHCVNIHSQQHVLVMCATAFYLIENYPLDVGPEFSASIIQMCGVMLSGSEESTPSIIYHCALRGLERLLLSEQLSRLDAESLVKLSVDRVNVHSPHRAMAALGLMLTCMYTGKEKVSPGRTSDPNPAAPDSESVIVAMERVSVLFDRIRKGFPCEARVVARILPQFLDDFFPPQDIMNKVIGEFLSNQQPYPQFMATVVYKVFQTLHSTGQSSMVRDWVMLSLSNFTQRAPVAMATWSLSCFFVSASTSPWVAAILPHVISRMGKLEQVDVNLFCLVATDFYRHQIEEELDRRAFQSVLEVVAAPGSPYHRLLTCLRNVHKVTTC
Pf apPOL inh = Pf-apPOL DNA polymerase inhibition; Recombinant Pf-apPOL, molecular beacon fluorescence, 1.5 h; inhibition, % at 10 µM; hit rate 0.25% among 210,000
Hits are given with their value; n = inactive; x = no result shown; ! = repeats disagree. Cut-off read from the data, not from the text of the source: active = inhibition above about 50%; inactive = the rest.

SMILES | mHTT-CaM PPI inh | Pf apPOL inh
CCOc1ccc(-c2n[nH]c(C)c2-c2ccc(F)cc2)c(O)c1 | n | n
N#Cc1c(N=Cc2ccco2)sc2c1CCCC2 | n | x
COc1ccc(NC(=O)C2CN(S(=O)(=O)C3CC3)CC23CCCCC3)cc1 (stereo unspecified) | 57.9 | n
CC1(C(=O)N2CCCC2)CCC(=O)N1CCc1ccccc1Cl (stereo unspecified) | n | n
COCCCNC(=O)N1CCCC1c1ccc(Cl)cc1 (stereo unspecified) | n | n
Cc1ccccc1NS(=O)(=O)c1cccc2cccnc12 | n | n
O=c1nc(/C=C/c2ccc(-c3ccccc3[N+](=O)[O-])o2)cc(C(F)(F)F)[nH]1 | 90 | n
O=C(NCC1CCN(Cc2ccccc2)CC1)C(=O)Nc1ccc(F)cc1F | n | n
O=C1N=c2ccccc2=C1c1sc(Nc2ccc(Br)cc2)nc1O | n | n
Cc1ccccc1Nc1nccc(C2CCCN(C(=O)COc3ccc(F)cc3)C2)n1 (stereo unspecified) | 90 | n
CC(C)CC(=O)NC(c1ccccc1)c1ccc2cccnc2c1O (stereo unspecified) | 100 | n
CCn1ccc2oc(C)c(C(=O)NCC3CCCCC3)c2c1=O | n | n
O=C1CC(c2ccc(Cl)cc2Cl)c2cc3c(cc2N1)CCC3 (stereo unspecified) | n | n
COc1cccc(CNc2ccc3cn[nH]c3c2)c1OC | 54 | n
O=C(NC1CCCC1)N1CCN(Cc2nc3cccnc3n2-c2cccc(F)c2)CC1 | n | n
Cc1ccc(C(=O)Nc2c3c(nn2-c2cccc(C)c2C)CSC3)cc1[N+](=O)[O-] | n | n
O=C(OCc1ccccc1)C1C2C=CC3(CN(c4ccc(Cl)cc4)C(=O)C13)O2 (stereo unspecified) | 80 | n
COc1cc(Cl)cc(/C=C2\C(=O)Nc3ccc(Br)cc32)c1OC | 57.0 | n
CCN(CC)c1ccc2cc(C(N)=O)c(=Nc3ccc(C)cc3)oc2c1 | n | n
COc1ccccc1C1=NOC(C(=O)N2CCCCC2)C1 (stereo unspecified) | n | n
COc1cccc2ccc(C3C(=O)c4ccccc4C3=O)nc12 | n | n
CC(C)(C)c1ccc(O)c(N=C/C=C/c2ccc([N+](=O)[O-])cc2)c1 | n | n
CCOc1ccccc1/C=C(\C#N)c1nc2ccc(C)cc2[nH]1 | n | n
Cc1ccc(C2=NN(CCC(=O)NCCCSC3CCCCC3)C(=O)CC2)cc1 | n | n
Cc1oc2cc3oc(=O)c4c(c3cc2c1C)CCC4 | n | 58
SMILES | mHTT-CaM PPI inh | Pf apPOL inh
Cc1cc(C)cc(-n2ccnc(NC(=O)c3ccncc3)c2=O)c1 | n | n
O=C(Nc1ccc(Cl)c(Cl)c1)c1cc(S(=O)(=O)NC2CCCC2)ccc1F | 93.0 | n
O=[N+]([O-])c1ccc2nc(Cl)c(Cl)nc2c1 | n | x
CC1CCCCN1S(=O)(=O)c1ccc(C(=O)Nc2nc(-c3ccccn3)cs2)cc1 (stereo unspecified) | 100.0 | n
COc1cccc(C(=O)Nc2ccc([N+](=O)[O-])cc2)c1OC | n | n
Cc1cc(C)c(C)c(OCc2nc(C(=O)N3CCCC3)cs2)c1 | n | n
CCOc1ccc(N2C(=O)C3C4c5ccccc5C([N+](=O)[O-])(c5ccccc54)C3C2=O)cc1 (stereo unspecified) | n | n
CCCn1cc2c3c(cccc31)CN(C(=O)NCc1ccc(OC)cc1)CC2 | n | n
CCCn1cc(S(=O)(=O)Nc2ccc(Cl)cc2F)c2cccnc21 | n | n
CCC1(CC)OC(c2c([N+](=O)[O-])cc([N+](=O)[O-])cc2[N+](=O)[O-])Nc2ccccc21 (stereo unspecified) | 79.0 | n
CCS(=O)(=O)N1CCc2ccccc2C1 | n | n
Cc1ccc2[nH]cc(CCN3CC(C(=O)Nc4ccccc4C)CC3=O)c2c1 (stereo unspecified) | n | n
COc1cc(C(=O)Nc2ccc3c(c2)ncn3-c2ccc(C)cc2)cc(OC)c1OC | 53.0 | n
Cn1cnnc1C1CCN(C(=O)c2cccc(OC(F)(F)F)c2)CC1 | n | n
CCNc1cc(N2CCCC(CCC(=O)NCc3ccccc3C)C2)ncn1 (stereo unspecified) | n | n
O=C(NCc1ccc(C(F)(F)F)cc1)C1CCN(c2cncnc2N2CCOCC2)CC1 | n | n
Cc1cc(C)c(S(=O)(=O)Nc2ccccc2I)c(C)c1 | n | n
Cc1c(C(=O)N2CCN(C)CC2)c(C2CC2)nn1-c1ccc(Cl)c(Cl)c1 | 56 | n
COc1ccc(/C=C2\SC(=O)N(CN3CCOCC3)C2=O)c(OC)c1 | n | n
O=C1C[C@H]2C=CCc3cccc(c32)CN1Cc1ccc(F)cc1 | n | n
O=C(c1cc2cn(C3CCCC3)cc2s1)N1CCN(C2CCCCC2)CC1 | 73 | n
CC(C)NC(=O)c1ccc(OCC2CCN(C(=O)CC3CCCCC3)CC2)cc1 | n | n
COc1cccc(-c2nc(C3CCN(C(=O)c4ccc(C)cc4)CC3)no2)c1 | n | n
CCN1CCN(CC(=O)N2N=C(c3ccc(F)cc3)CC2c2cccn2C)CC1 (stereo unspecified) | 98 | n
O=C1CN(C(=O)CCC2CCCC2)C(c2ccc(F)cc2)c2cc(Br)ccc2N1 (stereo unspecified) | 77 | n
SMILES | mHTT-CaM PPI inh | Pf apPOL inh
COc1ccc(CNC(=O)c2cnn3c(C)c(Cc4cccc(Cl)c4)c(C)nc23)cc1 | n | n
c1cnc(-c2n[nH]c(C3CCCN(CC4CCCCC4)C3)n2)cn1 (stereo unspecified) | 54 | n
COc1ccc(-c2nc3cccnc3n2C2CCN(C(=O)c3cc(F)cc(F)c3)C2)cc1 (stereo unspecified) | 53 | n
Cc1sc2ccn(C)c(=O)c2c1C(=O)N1CCCCCC1 | n | n
CCCCC[C@H](C)N1C[C@H](COCc2ccccc2)Oc2cc(N3CC[C@@H](N(C)C)C3)ccc2S1(=O)=O | 100.2 | n
N#Cc1c(N)nc(SCC(=O)c2ccc([N+](=O)[O-])cc2)c(C#N)c1-c1ccccc1 | n | n
COc1ccc(-c2cc3nc(C)cc(Nc4ccc(C(N)=O)cc4)n3n2)cc1OC | n | n
Oc1c(C=Nc2ccc(Br)cc2)[nH]c2ccc(Br)c(Cl)c12 | 58.0 | n
O=C(CN1C(=O)CCC1=O)N1CCC(Cn2ccnc2)CC1 | n | n
Cc1ccc(-c2nocc2CCC(=O)N2CCN(c3ccccc3)CC2)cc1 | n | n
COCCN1CC(C(=O)NCc2ccc(OC)cc2OC)CC1=O (stereo unspecified) | n | n
COCC(=O)Nc1cc(OC)c(NC(=O)c2ccccc2)cc1OC | n | n
Cc1nc2c(C(=O)O)cnn2c(C)c1Cc1ccccc1 | n | n
COc1cc(C2CC(=O)Oc3c(C(C)C)ccc(C)c32)cc(OC)c1OC (stereo unspecified) | n | n
COc1ccc(-c2coc3c4c(ccc3c2=O)OCN(C2CC2)C4)cc1 | n | n
COc1cc(/C=C/c2ccc3cccc(O)c3n2)c(Cl)cc1O | 63.2 | n
Cc1ccc(N2C(=O)CCS2(=O)=O)cc1S(=O)(=O)Nc1cccc2cccnc12 | 75 | n
CCCC(=O)NC(c1ccccc1)c1ccc2cccnc2c1O (stereo unspecified) | 100.0 | n
Cc1ccc(C(O)C#CC(O)(c2ccccc2)c2ccccc2)o1 (stereo unspecified) | 58 | n
O=C(Nc1ccccc1Cl)c1cnc(-c2ccc(F)cc2)nc1-c1ccncc1 | n | n
C(=Nc1cccnc1)c1c[nH]c2ccccc12 | n | x
Cc1ccccc1NC(=O)N1CCCC1c1ccccc1C (stereo unspecified) | n | n
CC(=O)NCc1csc(C2CCN(C(=O)c3ccc(C)cc3C)CC2)n1 | n | n

Assay outcomes from PubChem BioAssay.
